# Laboratory results from PubChem BioAssay AID602143 (Vanderbilt Specialized Chemistry Center, 2011).
# The source made the active and inactive calls. Rule as the data show it: active = remaining activity below about 50%; inactive = the rest.
# Target: Phospholipase D2 (Homo sapiens) (UniProt O14939)
# Experiment: PLD2 inhibitors in cells, cell-based, HEK293, single concentration (AID 602143);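 also: tested at 200 nM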
# Conditions: HEK293 cellular PLD2 activity, percent of control; hits give low values
# Chain of Phospholipase D2 (Homo sapiens) (O14939 whole entry, looked up): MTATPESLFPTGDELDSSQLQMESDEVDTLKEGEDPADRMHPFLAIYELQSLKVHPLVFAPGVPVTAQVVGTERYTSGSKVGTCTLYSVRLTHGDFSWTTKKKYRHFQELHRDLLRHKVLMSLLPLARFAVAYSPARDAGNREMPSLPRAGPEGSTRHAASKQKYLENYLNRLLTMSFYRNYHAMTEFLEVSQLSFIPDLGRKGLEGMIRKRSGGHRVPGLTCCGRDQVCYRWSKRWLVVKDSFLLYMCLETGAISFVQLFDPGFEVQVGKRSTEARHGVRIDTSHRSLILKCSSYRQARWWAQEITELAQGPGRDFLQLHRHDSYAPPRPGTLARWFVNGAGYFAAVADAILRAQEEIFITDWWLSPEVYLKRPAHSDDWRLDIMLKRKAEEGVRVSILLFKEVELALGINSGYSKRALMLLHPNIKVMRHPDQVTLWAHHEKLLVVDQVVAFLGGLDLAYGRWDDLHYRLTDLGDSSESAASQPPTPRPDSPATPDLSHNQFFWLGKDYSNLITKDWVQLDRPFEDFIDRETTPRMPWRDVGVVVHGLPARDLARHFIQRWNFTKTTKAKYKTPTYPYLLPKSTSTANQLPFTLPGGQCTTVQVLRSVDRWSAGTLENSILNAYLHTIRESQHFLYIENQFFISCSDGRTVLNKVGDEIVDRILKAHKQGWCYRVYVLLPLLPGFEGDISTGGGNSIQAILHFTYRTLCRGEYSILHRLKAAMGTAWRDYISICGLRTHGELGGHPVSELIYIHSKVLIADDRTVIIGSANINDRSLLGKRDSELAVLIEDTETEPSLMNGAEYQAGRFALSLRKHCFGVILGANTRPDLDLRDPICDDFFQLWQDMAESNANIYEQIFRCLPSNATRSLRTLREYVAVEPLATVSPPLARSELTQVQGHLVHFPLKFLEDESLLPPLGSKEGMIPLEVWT
# Chain of Phospholipase D2 (Homo sapiens) (O14939 whole entry, looked up): as above
row,Structure (SMILES),remaining activity
1,O=C(N[C@@H](Cc1ccccc1)CN1CCC(n2c(=O)[nH]c3ccccc32)CC1)c1ccc2ccccc2c1,96.7% (inactive)
2,COc1cccc(N2CCN(CCNC(=O)c3ccc(Cl)cc3)CC2)c1,109% (inactive)
3,O=C(NCCN1CCC(n2c(=O)n(C(=O)c3ccc(Cl)cc3)c3ccccc32)CC1)c1ccc(Cl)cc1,64.5% (inactive)
4,C[C@@H](CN1CCC2(C=Cc3ccccc32)CC1)NC(=O)c1ccc2ccccc2c1,147% (inactive)
5,O=C(NCCN1CCC2(CCc3ccccc32)CC1)c1cnc2ccccc2c1,100% (inactive)
6,O=C(NCCN1CCC(n2c(=O)[nH]c3ccccc32)CC1)NCc1cccc(F)c1,101% (inactive)
7,CCCS(=O)(=O)NCCN1CCC(n2c(=O)[nH]c3ccccc32)CC1,64.7% (inactive)
8,O=C(NCCN1CCN(c2ncccn2)CC1)c1ccc2ccccc2c1,90.4% (inactive)
9,O=C(NCCN1CCC(n2c(=O)[nH]c3ccccc32)CC1)Nc1cccc(OC(F)(F)F)c1,111% (inactive)
10,O=C(NCCN1CCC2(CC1)CNCc1ccccc12)c1cnc2ccccc2c1,97.1% (inactive)
11,Cc1ccc(C(=O)N[C@@H](C)CN2CCC(n3c(=O)[nH]c4cc(Cl)ccc43)CC2)cc1,86% (inactive)
12,O=C(NCCN1CCC(n2c(=O)[nH]c3ccccc32)CC1)c1cc([N+](=O)[O-])cc([N+](=O)[O-])c1,102% (inactive)
13,O=C(NCCN1CCC(n2c(=O)[nH]c3ccccc32)CC1)Nc1ccccc1F,105% (inactive)
14,COc1cccc(N2CCN(CCNC(=O)c3ccc(C)cc3)CC2)c1,97.6% (inactive)
15,O=C(NCCN1CCC2(CC1)CCN(c1ccccc1)C2=O)c1ccc2ccccc2c1,55% (inactive)
16,C[C@@H](CN1CCC(n2c(=O)[nH]c3ccc(F)cc32)CC1)NC(=O)c1ccc(Cl)cc1,68.3% (inactive)
17,O=C(NCCN1CCC(n2c(=O)[nH]c3ccccc32)CC1)c1cscn1,57.9% (inactive)
18,O=C(NCCN1CCC(n2c(=O)[nH]c3cc(Cl)ccc32)CC1)c1ccc2ccccc2c1,63.9% (inactive)
19,COc1ccc2c(c1)c(CC(=O)NCCN1CCC(n3c(=O)[nH]c4ccccc43)CC1)c(C)n2C(=O)c1ccc(Cl)cc1,73.8% (inactive)
20,O=C(NCCN1CCC(n2c(=O)[nH]c3cc(Cl)ccc32)CC1)c1ccc(Cl)cc1,56.9% (inactive)

row,Structure (SMILES),remaining activity
1,CS(=O)(=O)NCCN1CCC(n2c(=O)[nH]c3ccccc32)CC1,96.5% (inactive)
2,O=C(NCCN1CCC(n2c(=O)[nH]c3cc(I)ccc32)CC1)c1ccc(Cl)cc1,36.7% (active)
3,O=C(c1ccc(Cl)cc1)N1CCC2(CC1)C(=O)NCN2c1ccccc1,69.9% (inactive)
4,O=C(NCCN1CCC2(C=Cc3ccccc32)CC1)[C@H]1C[C@@H]1c1ccccc1,130% (inactive)
5,O=C(NCCN1CCC(n2nnc3ccccc32)CC1)C1CC1c1ccccc1 (stereo not given),78.1% (inactive)
6,COc1cccc(C(=O)NCCN2CCC(n3c(=O)[nH]c4ccccc43)CC2)n1,72.5% (inactive)
7,C[C@@H](CN1CCC2(CC1)CCN(C)C2=O)NC(=O)c1cnc2ccccc2c1,113% (inactive)
8,O=C(NCCN1CCC(n2c(=O)[nH]c3ccc(F)cc32)CC1)c1cccc2c1C(=O)c1ccccc1-2,0% (active)
9,O=C(NCCN1CCN(c2ccncc2)CC1)c1ccc(F)cc1,102% (inactive)
10,C[C@@H](CN1CCC(n2c(=O)[nH]c3ccccc32)CC1)NC(=O)Cc1cccs1,99.6% (inactive)
11,O=c1[nH]c2ccccc2n1C1CCN(CCNC(=S)Nc2ccc(Cl)c(Cl)c2)CC1,93.9% (inactive)
12,O=C(CCCN1CCC(O)(c2ccc(Cl)cc2)CC1)c1ccc(F)cc1,107% (inactive)
13,O=C(CCc1ccccc1)NCCN1CCC(n2c(=O)[nH]c3ccccc32)CC1,80.7% (inactive)
14,Cc1ccc(C(=O)NCCN2CCC(n3c(=O)[nH]c4cc(Br)ccc43)CC2)cc1,21.8% (active)
15,O=C(NCCN1CCC(C(=O)NCCc2ccccn2)CC1)c1ccc2ccccc2c1,100% (inactive)
16,O=C(NCCN1CCC(n2c(=O)[nH]c3ccccc32)CC1)Nc1cccc(F)c1,87.9% (inactive)
17,O=C(Cc1ccc2ccccc2c1)NCCN1CCC(n2c(=O)[nH]c3ccccc32)CC1,112% (inactive)
18,NC1(CN2CCC(c3nc4ccccc4[nH]3)CC2)CCCC1 (tested in a mixture with another compound),105% (inactive)
19,O=C(NCCN1CCC2(CC1)CNCc1ccccc12)c1ccc2ccccc2c1,103% (inactive)
20,O=C(NCCN1CCC(n2c(=O)[nH]c3ccccc32)CC1)Nc1ccccc1C(F)(F)F,114% (inactive)
